From PubChem BioAssay (Tox21) come the findings set out here.

The structures appear in SMILES notation. Records with an inconclusive call do not appear. Values without a mark were called inactive. Calls come from the whole dose curve; as a rule, active = well fitted cell-killing curve with a large enough effect in the repeat runs; inconclusive = weak or mixed curves, or effect the other way; inactive = flat fitted curve, though single readings scatter.
% is set by controls: 0 for no effect and ±100 for the full control effect.

The assay is described as follows: qHTS assay to identify small molecule agonists of the estrogen receptor beta (ER-beta) signaling pathway - cell viability counter screen (AID 1259380). Note: nearly all actives have a fitted effect of over 30% in size. As to conditions: ER-beta-bla HEK293T viability, CellTiter-Glo luminescence, 16 h; series mostly up to 92.4 µM; activity change, negative = cytotoxicity: at the top concentration. From the text: National Center for Advancing Translational Sciences [NCATS]
NIH Chemical Genomics Center [NCGC]
U.S. Environmental Protection Agency [EPA]
National Institutes of Environmental Health Sciences [NIEHS]
National Toxicology Program [NTP]
U.S. Food and Drug Administration [FDA]
Estrogen receptor (ER), a nuclear hormone receptor, plays an important role in development, metabolic homeostasis and reproduction. Two subtypes of ER, ER-alpha and ER-beta, have similar expression patterns with some uniqueness in both types. Endocrine disrupting chemicals (EDCs) and their interactions with steroid hormone receptors like ER causes disruption of normal endocrine function. To identify the compounds that activate ER signaling, an ER beta-UAS-bla GripTite cell line (Life Technologies, Madison, WI, USA) containing a beta-lactamase reporter gene under the control of an UAS response element was used to screen Tox21 10K compound library. The cytotoxicity of the Tox21 compound library against the ER-beta-bla cell line was tested in parallel by measuring the cell viability using CellTiter-Glo assay in the same wells.
Tox21 Assay Protocol Summary:
ER-beta-UAS-bla HEK293T cells were dispensed at 2,000 cells/5 uL of assay medium containing 2% charcoal stripped FBS per well into black wall/clear-bottom 1536-well plates using a Multidrop Combi (ThermoFisher Scientific, Waltham, MA) dispenser. After the assay plates were incubated at a 37C and 5% CO2 for 6 hr, 23 nL of compounds dissolved in DMSO, positive controls or DMSO only was transferred to the assay plate by a Pintool station (Kalypsys, San Diego, CA). The plates were incubated at 37C and 5% CO2 for 16 hr. Then 1 uL of LiveBLAzerTM B/G FRET substrate was added using a BioRAPTR FRD (Flying Reagent Dispenser, Aurora Discovery, San Diego, CA) and then the plates were incubated at room temperature for 2 hours, and fluorescence intensity was measured by an Envision plate reader (PerkinElmer, Shelton, CT). For cell viability readout that measures cytotoxicity, 4 uL/well of CellTiter-Glo reagent was added into the assay plates using a FRD. After 30 min incubation at room temperature, the luminescence intensity in the plates was measured using a ViewLux (PerkinElmer) plate reader.
(In general: Quantitative high-throughput screening tests each substance at several concentrations.)
On to `CC1c2ccccc2CN1NC(=O)c1ccc(Cl)c(S(N)(=O)=O)c1` (stereo not given), for which the “activity change, negative = cytotoxicity” value is 0.887% [at 42.5 µM].

As to `CCC(C(=O)OCCN1CCOC(c2ccccc2)C1C)c1ccccc1` (stereo not given), the “activity change, negative = cytotoxicity” value is -1.6% [at 42.5 µM].

With `Cc1c(C(=O)c2c[nH]n(C)c2=O)ccc(S(C)(=O)=O)c1C1=NOCC1`, the “activity change, negative = cytotoxicity” value was 8.69% [at 42.5 µM].

As for `O=C(CCCCC(=O)Nc1c(I)cc(I)c(C(=O)O)c1I)Nc1c(I)cc(I)c(C(=O)O)c1I`, the “activity change, negative = cytotoxicity” value is 1.27% [at 42.5 µM].

Take `CCCCCCCCCCCCCCC(=O)NC(CO)CCCCCCCCCCCCCC` (stereo not given): the “activity change, negative = cytotoxicity” value is 1.95%.

As to `CC(C)OC(=O)OCOP(=O)(CO[C@H](C)Cn1cnc2c(N)ncnc21)OCOC(=O)OC(C)C`, the “activity change, negative = cytotoxicity” value is -1.32% [at 42.5 µM].

Regarding `COC(=O)c1ccccc1C(=O)O`, the “activity change, negative = cytotoxicity” value was 0.732%.

For the molecule `CCC(C)C(C)=O` (stereo not given), the “activity change, negative = cytotoxicity” value was 1%.

As to `CC1(C)O[C@H]2CC(=O)OC[C@]23[C@H]2CC[C@@]4(C)[C@H](c5ccoc5)OC(=O)[C@H]5O[C@]54[C@]2(C)C(=O)C[C@@H]13`, the “activity change, negative = cytotoxicity” value was 0.28% [at 42.5 µM].

With `CCN1CCCC1CN` (stereo not given), the “activity change, negative = cytotoxicity” value was 10.2% [at 42.5 µM].

On to `OC1OCCOC1O` (stereo not given), for which the “activity change, negative = cytotoxicity” value was 2.87%.

Consider `COc1ccc2c(c1)c1c3n2CCN(C)C3=NCC1`, for which the “activity change, negative = cytotoxicity” value was 2.9% [at 42.5 µM].

Consider `CC1(C)Cc2cccc(N)c2O1`, for which the “activity change, negative = cytotoxicity” value is 2.32%.

For the molecule `CCC(C)C(=O)OCCc1ccccc1` (stereo not given), the “activity change, negative = cytotoxicity” value is 0.05%.

Take `C/C(CC(C)C)=N\O`: the “activity change, negative = cytotoxicity” value is 0.454%.

Regarding `O=C(CN1CCNCC1)NC1CCCCC1`, the “activity change, negative = cytotoxicity” value was 2.55% [at 42.5 µM].

For the molecule `COc1cc(OC)nc(O[C@H](C(=O)O)C(OC)(c2ccccc2)c2ccccc2)n1`, the “activity change, negative = cytotoxicity” value is -2.86% [at 42.5 µM].

`CC(C)c1ccc(C=O)cc1`: the “activity change, negative = cytotoxicity” value was 2.63%.

Regarding `CC(C)CO`, the “activity change, negative = cytotoxicity” value is 1.49%.

As to `CN(C)CCCCl`, the “activity change, negative = cytotoxicity” value is -3.12%.

For `CC1CCc2c(N3CCC(O)CC3)c(F)cc3c(=O)c(C(=O)O)cn1c23` (stereo not given), the “activity change, negative = cytotoxicity” value is 1.62% [at 42.5 µM].

As to `CCCCC1CCC(O)CC1` (stereo not given), the “activity change, negative = cytotoxicity” value was 0.27%.

For `Cc1ccccc1C(N)=O`, the “activity change, negative = cytotoxicity” value was -3.48%.

In the case of `C=CC(=O)OCC1CCCO1` (stereo not given), the “activity change, negative = cytotoxicity” value was 4.74%.

As to `CC(=O)C1C(=O)C=C(C)OC1=O` (stereo not given), the “activity change, negative = cytotoxicity” value was 2%.

`O=C(O)CNC(=O)CNC(=O)CNC(=O)CSC(=O)c1ccccc1`: the “activity change, negative = cytotoxicity” value is 3.88% [at 42.5 µM].

Turning to `O=C(O)CSCC(=O)NC1CCSC1=O` (stereo not given), the “activity change, negative = cytotoxicity” value was 12% [at 42.5 µM].

Turning to `CC(=O)CCC1=C(C)CCCC1(C)C`, the “activity change, negative = cytotoxicity” value is 2.78%.

With `O=C(Cn1ccnc1[N+](=O)[O-])NCc1ccccc1`, the “activity change, negative = cytotoxicity” value was 5.07% [at 42.5 µM].

Turning to `CCOc1ccccc1OCC1CNCCO1` (stereo not given), the “activity change, negative = cytotoxicity” value is 2.3% [at 42.5 µM].

For the molecule `CC1(C)[C@H]2CC[C@](C)(C2)[C@H]1O`, the “activity change, negative = cytotoxicity” value was 1.08%.

In the case of `O=C[O][Al]([O]C=O)[O]C=O`, the “activity change, negative = cytotoxicity” value is 7.3%.

As to `Cc1c(N)cccc1Cl`, the “activity change, negative = cytotoxicity” value is 0.774%.

As to `CCCCCCCCCOC(=O)CCCCC(=O)OCCCCCCC`, the “activity change, negative = cytotoxicity” value was 2.77%.

Take `CCO[Si](CC)(OCC)OCC`: the “activity change, negative = cytotoxicity” value is 0.625%.

`CCCCOC(=O)C(C)O` (stereo not given): the “activity change, negative = cytotoxicity” value was 4.73%.

For the molecule `C=CC(=O)CCCCC`, the “activity change, negative = cytotoxicity” value was 0.41%.

As for `CCCCOCC(C)O` (stereo not given), the “activity change, negative = cytotoxicity” value was 6%.

On to `CC(C)NCC(O)c1ccc2ccccc2c1` (stereo not given), for which the “activity change, negative = cytotoxicity” value is 0.666% [at 42.5 µM].

As for `CO[C@@]1(NC(=O)Cc2cccs2)C(=O)N2C(C(=O)O)=C(COC(N)=O)CS[C@@H]21`, the “activity change, negative = cytotoxicity” value was 7.2% [at 42.5 µM].
